# MRP1 act: activates MRP-1. viability increase, % at 10 µM. AID 799. H69AR cells + doxorubicin, viability rescue, CellTiter-Glo. 140,000 tested, 0.61% active;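 active = viability gain under doxorubicin at or above a set limit, the compound median plus 3 SD, cut at about 4.7% in these data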;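 note: MRP-1 overexpressing cells given doxorubicin 25 µM after compound pretreatment; 18-22 h compound pretreatment then 72 h with doxorubicin before readout; 0% = doxorubicin-only wells and 100% = vehicle-treated cells without doxorubicin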
# CYP2C9 act: CYP2C9 (human) activation; P11712; recombinant CYP2C9, luciferin-H conversion, luminescence; active compounds read high; factor 1 = untreated enzyme, 0 = blocked; activation factor at 5 µM; 96,000 tested, 1.4% active; AID 1024;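 active = activation factor of 2 or more for CYP2C9 at a 5 µM dose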;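 note: 0 = sulfaphenazole-blocked wells and 1 = vehicle-only wells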
# Target sequence (P11712 whole entry, looked up): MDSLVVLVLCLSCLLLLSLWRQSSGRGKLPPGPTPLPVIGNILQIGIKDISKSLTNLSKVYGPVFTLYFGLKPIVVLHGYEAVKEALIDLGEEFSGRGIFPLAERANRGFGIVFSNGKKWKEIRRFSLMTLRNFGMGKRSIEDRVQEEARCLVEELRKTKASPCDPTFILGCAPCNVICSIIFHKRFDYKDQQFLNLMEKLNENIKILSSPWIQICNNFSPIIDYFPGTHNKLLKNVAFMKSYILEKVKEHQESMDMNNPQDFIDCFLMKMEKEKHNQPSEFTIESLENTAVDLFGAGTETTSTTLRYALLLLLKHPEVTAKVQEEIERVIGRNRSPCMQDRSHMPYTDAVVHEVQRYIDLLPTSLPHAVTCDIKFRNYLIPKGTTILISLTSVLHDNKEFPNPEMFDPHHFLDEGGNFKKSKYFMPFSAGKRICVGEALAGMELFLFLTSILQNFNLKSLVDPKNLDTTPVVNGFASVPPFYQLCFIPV
# CYP2C19 inh: blocks human cytochrome P450 2C19; P33261; CYP2C19 Supersomes, luciferin-H EGE luminescence, 30 min; inhibition, % at 5 µM; 96,000 tested, 21% active; AID 778;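 active = CYP2C19 inhibition above a set limit at 5 µM in the primary screen, cut at about 50% in these data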;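 note: plate controls were negative control wells for no effect and 2.5 mM tranylcypromine positive control for full effect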
# CYP2C19 act: cytochrome P450 2C19 (human) activation. P33261. recombinant CYP2C19, luciferin-H EGE luminescence; active compounds read high; 0 = fully inhibited enzyme, 1 = untreated enzyme. activation factor at 5 µM. 96,000 tested, under 10 active;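 active = activation factor of at least 2 at 5 µM in the primary screen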;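 note: 0 = wells with 2.5 mM tranylcypromine and 1 = vehicle-only wells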
# MRP reversal: MRP-mediated drug resistance reversal; H69AR cells + 2 uM doxorubicin, CellTiter-Glo, 72 h; differential viability (reversal), % at 10 µM; 85,000 tested, 0.04% active; AID 602;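 active = viability drop by adding the cancer drug above about 55%, with treated viability meeting a 40% cutoff, limit read from the data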;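 note: viability without doxorubicin minus viability with 2 µM doxorubicin for each compound; larger differential means the compound sensitizes cells more to doxorubicin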
# CYP2C9 inh: human CYP2C9 inhibition; P11712; CYP2C9 Supersomes, luciferin-H conversion, luminescence; inhibition, % at 5 µM; 96,000 tested, 20% active;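 active = blocking of liver enzyme CYP2C9 beyond about 50% at 5 µM, limit read from the data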
# The depositor's hits bear a star; . = no result given. An excerpt weighted towards active compounds, which were near 21% of everything screened.
SMILES,MRP1 act,CYP2C9 act,CYP2C19 inh,CYP2C19 act,MRP reversal,CYP2C9 inh
CN(C(=O)CSc1nc(-c2ccccc2)cn1N)C(c1ccccc1)c1ccccc1,0,0.2,24,0.8,-1,76*
COc1ccc(N2CCN(C(=O)C(Cc3ccccc3)n3cccc3)CC2)cc1 (configuration not stated),-3,0.2,93*,0.1,4,76*
COc1ccc(F)cc1S(=O)(=O)N1CCCN(S(=O)(=O)c2cc(F)ccc2OC)CC1,-2,1.3,99*,0,-11,-34
O=C(Cc1cn(Cc2cccc(Cl)c2)c2ccccc12)N1CCCCCC1,-2,.,.,.,.,.
Cc1ccc(Nc2cccccc2=O)cc1,0,0.6,75*,0.2,0,36
CCCCCCCc1c(C)nc(N2CCOCC2)[nH]c1=O,-1,0.3,51*,0.5,7,74*
CC(C)NC(=O)NC(=O)COc1ccc(Br)cc1Br,1,.,.,.,.,.
Cc1cc(-c2ccccc2)nc(Oc2ccc(C(C)(C)C)cc2)c1S(C)(=O)=O,-5,0.5,4,1,9,48
Cn1cccc1C(=O)C(=O)Nc1ccc(Cl)cc1,-1,1.1,32,0.7,.,-6
CCOC(=O)C1CCCN(C(=O)c2ccc(C)cc2O)C1 (configuration not stated),-2,0.7,81*,0.2,.,25
COc1ccc(-c2cc(CNC(=O)CN(C)Cc3ccccc3)on2)cc1,0,1.8,50,0.5,.,-80
CC1CCC2(CC1)N=C(N)Nc1nc3ccccc3n12 (configuration not stated),-4,0.9,0,1,-3,8
CC1CN(S(=O)(=O)c2ccccc2)CC(C)O1 (configuration not stated),-2,1,34,0.7,8,0
O=C(NCCSCc1c(F)cccc1Cl)c1ccco1,-1,0.3,80*,0.2,-3,75*
C=CCn1c(SCC(=O)NCCCC)nc2scc(-c3ccco3)c2c1=O,-2,.,.,.,1,.
COc1ccc(C(c2nnnn2C(C)(C)C)N2CCN(c3nc4ccccc4s3)CC2)cc1OC (configuration not stated),-5,0,56*,0.4,52,98*
COc1cc(S(=O)(=O)Nc2ncccc2C)c(OC)cc1Cl,-1,0.6,91*,0.1,3,44
O=C(N/N=C/c1cc([N+](=O)[O-])cc([N+](=O)[O-])c1O)/C(=C\c1cccs1)NC(=O)c1ccccc1,4.8*,.,.,.,.,.
CSC1=C(C#N)C(C)C2=C(CC(C)(C)CC2=O)N1 (configuration not stated),-2,1.1,1,1,-3,-8
CCOC(=O)N1CCN(C(=O)C(CC)c2ccccc2)CC1 (configuration not stated),2,.,.,.,.,.
Cc1ccc(Cn2c(SCC(C)C)nc3c2c(=O)n(C)c(=O)n3C)cc1,3,0.9,27,0.7,10,5
CC(=O)Nc1ccc(Cc2ccncc2)cc1,0,0.1,97*,0,1,87*
O=C(COc1ccccc1)Nc1cc(C(F)(F)F)ccc1N1CCCC1,-3,0.8,33,0.7,.,18
CCCCc1nn(-c2cc(Cl)ccc2OC)c2c1C(=O)CC(C)(C)C2,-1,0.4,44,0.6,-7,56*
CCC(=O)c1cc2c(cc1NC(=O)c1ccc(C)cc1)OCCO2,-1,0.8,-1,1,0,23
SMILES,MRP1 act,CYP2C9 act,CYP2C19 inh,CYP2C19 act,MRP reversal,CYP2C9 inh
O=c1c(S(=O)(=O)c2ccc(Cl)cc2)cn(Cc2ccccc2F)c2ccc(F)cc12,4,.,.,.,.,.
COc1ccc(-c2nc(-c3ccc(NC(=O)c4ccc(Br)o4)cc3)no2)cc1OC,-1,0.6,29,0.7,-4,37
CC1CCN(c2cc(N3CCC(C)CC3)c([N+](=O)[O-])cc2/C=C(\C#N)c2nn(-c3ccccc3)c(N)c2C#N)CC1,-2,0.2,51*,0.5,.,81*
CCOC(=O)C1=C(C)Nc2ncnn2C1c1ccc2c(c1)OCO2 (configuration not stated),-1,0.4,50*,0.5,4,62*
CNC(=S)NCCc1ccc(OC)c(OC)c1,-1,1,56*,0.4,.,3
O=C(NCCSCc1ccco1)Nc1cccc(Cl)c1,-2,0.7,64*,0.4,8,33
COc1ccc(C(=O)NCc2nnc(SCC(=O)N3CCc4ccccc43)n2CCc2ccccc2)cc1,0,.,.,.,.,.
Cc1ccc(NC(=O)CCSc2ccccn2)cc1,-1,.,.,.,.,.
O=C(CN1CCOCC1)Nc1cccc(C(=O)Nc2cccc(C(F)(F)F)c2)c1,-4,0.5,25,0.8,-20,52*
CSc1ccccc1C(=O)NCc1ccc2c(c1)OCO2,-1,0.9,94*,0.1,-10,12
C=CCN1C(=O)C(CC(=O)O)SC1=Nc1c(C)n(C)n(-c2ccccc2)c1=O (configuration not stated),-2,1.1,12,0.9,-1,-11
CCOc1ccc(-c2cn(-c3ccc(OC)cc3)c(SC)n2)cc1,2,.,.,.,.,.
COC(=O)C1Sc2[nH]c(=O)sc2C(c2ccc(Cl)cc2)C1C(=O)OC (configuration not stated),-2,0.1,75*,0.3,-8,93*
Cc1ccc(C2(CC(=O)N3CCCC3)CCOC(C(C)C)C2)cc1 (configuration not stated),-2,1,21,0.8,19,4
CCCCNC(=S)NNC(=O)c1ccco1,-2,.,.,.,6,.
COCCn1nnnc1C(c1ccccn1)N1CCN(c2cc(Cl)ccc2C)CC1 (configuration not stated),2,0.6,42,0.6,8,41
COc1ccc(-c2csc(N(Cc3ccccc3)C(=O)COc3ccc(Cl)cc3)n2)cc1,0,1.1,-15,1.1,.,-7
N#Cc1ccccc1NC(=O)CSc1nnc(-c2ccc(F)cc2)n1-c1ccccc1,-4,0.5,63*,0.4,-7,45
C=CCn1c(CNC(=O)c2cccs2)nnc1SCC(=O)Nc1ccc(C(=O)O)cc1,-1,1,-5,1,10,-3
O=C(CCn1c(=S)[nH]c2cc3c(cc2c1=O)OCO3)N1CCc2ccccc2C1,-3,0.2,91*,0.1,15,79*
CCOC(=O)c1c(NC(=O)C(C)N2CCN(S(=O)(=O)c3cccs3)CC2)sc2c1CCC(C)C2 (configuration not stated),-2,.,.,.,.,.
O=C(NCc1ccc2c(c1)OCO2)c1ccc2c(c1)OCCO2,-1,0.2,88*,0.1,10,78*
c1cncc(-c2nc3ccccn3c2Nc2ccc3c(c2)OCCO3)c1,-3,0.6,42,0.6,5,42
CSc1nc(C)c2c(n1)N(c1ccc(C(C)C)cc1)CC2,-1,0.9,-5,1,.,6
CCCCNC(=O)CCn1c(=O)c2ccccc2n(CC(=O)N2CC(C)CC(C)C2)c1=O (configuration not stated),-1,0,39,0.6,-4,95*
O=C(CSCc1ccccc1)N/N=C/c1ccccc1OCc1ccccc1,-3,0.4,14,0.9,.,60*

# Source: PubChem BioAssay (several laboratories)
